SMILES strings stand for the structures.

Tested on in the first assay: not listed separately
Description: probe aInhba binding on compound microarray – biochemical, small-molecule microarray, 635/667 nm fluorescence, primary screen (AID 1148).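 Also: score merges 667nm spot fluorescence with signal-to-noise for antibody binding to printed compounds.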 The note with it: higher = more signal.
Turning to `C=CCNC(=O)[C@H]1[C@@H]2C(=O)O[C@@H](c3ccccc3)[C@@H](c3ccccc3)N2[C@@H](c2ccccc2OCCO)[C@]12C(=O)N(C(=O)OCCOC)c1ccccc12`, the composite z-score was -0.358.
Compound `O=C1OCCC/C=C\[C@H]2OC34C=CCN(Cc5ccccc5)C(=O)[C@H]3N(CCCCCO)C(=O)[C@@H]4C12` (some centres not stated) displayed a composite z-score of -0.186.
With `CC(C)(C)OC(=O)CC[C@]1(C(=O)N2CCOCC2)N=C(c2ccc(OCCCO)cc2)O[C@H]1c1ccccc1CN=[N+]=[N-]`, the composite z-score was 0.279.
As to `CCCC=C(CCC)[C@@H](NC(=O)c1ccco1)c1ccc(C(=O)OC)cc1`, the composite z-score turned out to be 0.218.
Take `COC(=O)c1c(CC[C@@H](CO)NC(=O)N[C@@H](Cc2ccccc2)Cn2cc(-c3cncn3C)nn2)oc(C(C)=O)c1C(=O)OC`: the composite z-score is 0.0872.
Compound `COC(=O)[C@@]1(Cc2ccc(OC)cc2)[C@H]2c3cc(C(=O)N(C)C)n(Cc4ccsc4Br)c3C[C@H]2CN1C(=O)c1ccccc1` came in with a composite z-score of 0.571.
As for `C=CCC(OC(C)=O)[C@@H]1[C@@H](N(Cc2ccc(-c3ccccc3)cc2)C(=O)c2ccc(-c3ccccc3)cc2)c2cc(OCCCO)ccc2N1C(=O)c1ccc2ccccc2n1` (some centres not stated), the composite z-score came to 0.333.
As to `O=C1c2ccccc2[C@](Cc2ccccc2I)(C(=O)O)[C@H](c2ccc(CO)cc2)N1Cc1ccccc1`, the composite z-score came to 0.0627.
Still for that read-out and setting: the result for `COCC(=C=CC[C@@H](O)c1cccc(OCCO)c1)C[C@@H](O)COCc1ccccc1` reads 0.825.
With `C[N+](C)(C)CCCCCCNC(=O)[C@@H]1C[C@@H]2C(=O)N[C@@H](Cc3ccccc3)C(=O)N2[C@@H]1c1ccc(O)cc1`, the composite z-score is -0.0039.
Still for that read-out and setting: the same measure for `COCCOC(=O)N1C(=O)[C@@]2(c3ccccc31)[C@H](c1ccc(OCCO)cc1)N1[C@H](c3ccccc3)[C@H](c3ccccc3)OC(=O)[C@H]1[C@@H]2C(=O)N1CCN(c2ncccn2)CC1`: 0.134.
Still for that read-out and setting: the result for `COCCOC(=O)N1C(=O)[C@@]2(c3cc(C#CCCO)ccc31)[C@H](c1ccccc1OCCO)N1[C@H](c3ccccc3)[C@H](c3ccccc3)OC(=O)[C@H]1[C@@H]2C(=O)N1CCc2cc(OC)c(OC)cc2C1` reads -0.0448; that for `C=CCC(OC(C)=O)[C@@H]1[C@@H](N(Cc2cc3ccccc3o2)C(=O)Cc2ccc(OC)cc2)c2cc(OCCCO)ccc2N1C(=O)Cc1ccc(OC)cc1` (some centres not stated), 0.168.
On to `CC(C)C[C@H]1NC(=O)[C@@]23C(=O)N[C@@H](Cc4ccccc4)C2[C@H](C)[C@@]2(C)O[C@H]2C3/C=C/C/C=C\CNC(=O)[C@@H]2CCCN2C1=O` (some centres not stated), for which the composite z-score was -0.0471.
Regarding `COCCOC(=O)N1C(=O)[C@@]2(c3cc(C#CCC(C(=O)OC)C(=O)OC)ccc31)[C@H](c1ccc(OCCO)cc1)N1[C@H](c3ccccc3)[C@H](c3ccccc3)OC(=O)[C@H]1[C@@H]2C(=O)N1CCCCCCC1`, the composite z-score came to 1.91.
`COCC(=C=CC[C@@H](O)c1ccc(OCCO)cc1)C[C@@H](O)COCc1ccccc1` yielded a composite z-score of 0.0345.
As for `COC(=O)[C@@H]1N=C(c2ccc(OCCCO)cc2)O[C@@H]1c1ccccc1CN=[N+]=[N-]`, the composite z-score stood at 0.177.
Still for that read-out and setting: the same measure for `C=C(COC)C(=O)CC[C@@H](OC(C)=O)c1ccc(OCCO)cc1`: -0.0523; for `O=C(NCCO)C1=C[C@H](Oc2ccccc2I)[C@@H](O)[C@H](NCc2ccc(F)cc2)C1`: -0.197.
Same read-out and setting: the same measure for `O=C1O[C@@H](c2ccccc2)[C@@H](c2ccccc2)N2[C@@H](c3ccc(OCCO)cc3)[C@]3(C(=O)Nc4ccc(C#CCCO)cc43)[C@@H](C(=O)Nc3nc4ccccc4s3)[C@H]12`: 0.0291; for `NCCCC[C@@H]1NC(=O)[C@H]2C[C@@H](C(=O)O)[C@@H](c3cccc(OCCO)c3)N2C1=O`: 0.15.
Turning to `COCCOC(=O)N1C(=O)[C@@]2(c3cc(C#CCCO)ccc31)[C@H](C(=O)N1CCc3cc(OC)c(OC)cc3C1)[C@H]1C(=O)O[C@H](c3ccccc3)[C@H](c3ccccc3)N1[C@@H]2c1ccccc1OCCO`, the composite z-score is 0.425.
On the same count and under the same terms, the result for `COC(=O)[C@@]1(Cc2ccccc2)[C@@H]2[C@@H](CC(=O)[C@H]2CC(=O)C(=O)N(C)C)CN1C(=O)c1ccccc1` reads -0.0963; that for `O=C1O[C@H](c2ccccc2)[C@H](c2ccccc2)N2[C@H]1[C@@H](C(=O)N1CCN(c3ncccn3)CC1)[C@]1(C(=O)Nc3ccccc31)[C@H]2c1ccc(O)cc1`, 0.0018; that for `CCOC(=O)C1=CC[C@@H](c2ccccc2Cl)N(S(=O)(=O)c2ccc(C)cc2)[C@H]1c1cccc(OC)c1`, -0.0695.

For the next assay, the target named is Torsin-1A (Homo sapiens) (UniProt O14656). Nature of the assay: TOR1A wild-type binding on microarray – cell lysate, small-molecule microarray, lysate, 635/667 nm, primary screen (AID 1149). The following applies: COS7 hTOR1A-WT lysate, 635 nm fluorescence, higher = more signal.
Chain of Torsin-1A (Homo sapiens) (O14656 whole entry, looked up): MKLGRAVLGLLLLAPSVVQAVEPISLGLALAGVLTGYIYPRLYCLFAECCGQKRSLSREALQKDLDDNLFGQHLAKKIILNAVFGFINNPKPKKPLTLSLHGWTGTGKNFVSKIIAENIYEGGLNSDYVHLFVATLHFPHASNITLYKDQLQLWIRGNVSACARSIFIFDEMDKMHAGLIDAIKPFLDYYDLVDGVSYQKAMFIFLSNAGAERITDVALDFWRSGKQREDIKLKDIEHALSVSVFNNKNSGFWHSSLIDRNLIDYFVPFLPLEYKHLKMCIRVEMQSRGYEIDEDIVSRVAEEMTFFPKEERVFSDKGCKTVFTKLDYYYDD
The compound `Cc1ccccc1C(O)C1C=CC2C(=O)N(c3ccccc3)C(=O)C2N1Nc1ccccc1F` (configuration not stated) had a composite z-score of 0.575.
On the same count and under the same terms, the same measure for `COC(=O)[C@@]1(CCS(=O)(=O)c2ccccc2)N=C(c2ccc(OCCCO)cc2)O[C@H]1c1ccccc1N=[N+]=[N-]`: 1.83.
In turn, `C=C(CCCC)C(=O)CC[C@H](OC(=O)c1cccnc1)c1ccc(CO)o1` displayed a composite z-score of 0.835.
The compound `COCCOC(=O)N1C(=O)[C@@]2(c3cc(C#CC4(O)CCCCCC4)ccc31)[C@H](c1ccc(OCCO)cc1)N1[C@H](c3ccccc3)[C@H](c3ccccc3)OC(=O)[C@H]1[C@@H]2C(N)=O` displayed a composite z-score of 0.974.
The same measure, in the same setting: the result for `CN(C)C(=O)[C@]1(Cc2ccccc2)N=C(c2ccc(OCCCO)cc2)O[C@@H]1c1ccccc1` reads 0.193; that for `COc1ccc(C#Cc2ccc3c(c2)[C@]2(C(=O)N3)[C@H](C(=O)Nc3nc4ccccc4s3)[C@H]3C(=O)O[C@H](c4ccccc4)[C@H](c4ccccc4)N3[C@@H]2c2ccc(OCCO)cc2)cc1`, 0.504; that for `CCOC(=O)C[C@H]1[C@H](OC(=O)c2ccc(C(=O)c3ccccc3)cc2)[C@@H](NC(=O)c2ccc3ccccc3c2)c2cc(OCCCO)ccc2N1C(=O)c1ccc2ccccc2n1`, 0.182.
The same measure, in the same setting: the result for `CN(C)CCCCNC(=O)[C@H]1C[C@H]2C(=O)N[C@@H](Cc3ccccc3)C(=O)N2[C@H]1c1cccc(OCCO)c1` reads -0.163; that for `C=C(CC1([C@@H](NP(=O)(c2ccccc2)c2ccccc2)[C@H]2C[C@@H]2CCN(C(=O)OCC)S(=O)(=O)c2ccc(C)cc2)CC1)c1ccccc1`, -0.423.
Same read-out and setting: the result for `C=C(CCCC)/C(=C/C[C@H](OC(C)=O)c1cccc(OCCO)c1)c1cc(C(=O)OC)ccc1OC` reads -0.552.
`C=CCNC(=O)[C@H]1[C@@H]2C(=O)O[C@@H](c3ccccc3)[C@@H](c3ccccc3)N2[C@@H](c2ccccc2OCCO)[C@]12C(=O)N(C(=O)OCCOC)c1ccccc12` returned a composite z-score of -0.025.
The same measure, in the same setting: the same measure for `O=C1OCCC/C=C\[C@H]2OC34C=CCN(Cc5ccccc5)C(=O)[C@H]3N(CCCCCO)C(=O)[C@@H]4C12` (some centres not stated): -0.234.
Same read-out and setting: the same measure for `CC(C)(C)OC(=O)CC[C@]1(C(=O)N2CCOCC2)N=C(c2ccc(OCCCO)cc2)O[C@H]1c1ccccc1CN=[N+]=[N-]`: 1.12; for `CCCC=C(CCC)[C@@H](NC(=O)c1ccco1)c1ccc(C(=O)OC)cc1`: 0.0918.
Still for that read-out and setting: the result for `COC(=O)c1c(CC[C@@H](CO)NC(=O)N[C@@H](Cc2ccccc2)Cn2cc(-c3cncn3C)nn2)oc(C(C)=O)c1C(=O)OC` reads 0.443; that for `COC(=O)[C@@]1(Cc2ccc(OC)cc2)[C@H]2c3cc(C(=O)N(C)C)n(Cc4ccsc4Br)c3C[C@H]2CN1C(=O)c1ccccc1`, -0.0008; that for `C=CCC(OC(C)=O)[C@@H]1[C@@H](N(Cc2ccc(-c3ccccc3)cc2)C(=O)c2ccc(-c3ccccc3)cc2)c2cc(OCCCO)ccc2N1C(=O)c1ccc2ccccc2n1` (some centres not stated), -0.178.
With `O=C1c2ccccc2[C@](Cc2ccccc2I)(C(=O)O)[C@H](c2ccc(CO)cc2)N1Cc1ccccc1`, the composite z-score was found to be 0.363.
For `COCC(=C=CC[C@@H](O)c1cccc(OCCO)c1)C[C@@H](O)COCc1ccccc1`, the composite z-score turned out to be 1.58.
For `C[N+](C)(C)CCCCCCNC(=O)[C@@H]1C[C@@H]2C(=O)N[C@@H](Cc3ccccc3)C(=O)N2[C@@H]1c1ccc(O)cc1`, the composite z-score is 1.26.
Same read-out and setting: the result for `COCCOC(=O)N1C(=O)[C@@]2(c3ccccc31)[C@H](c1ccc(OCCO)cc1)N1[C@H](c3ccccc3)[C@H](c3ccccc3)OC(=O)[C@H]1[C@@H]2C(=O)N1CCN(c2ncccn2)CC1` reads 0.819.
Still for that read-out and setting: the same measure for `COCCOC(=O)N1C(=O)[C@@]2(c3cc(C#CCCO)ccc31)[C@H](c1ccccc1OCCO)N1[C@H](c3ccccc3)[C@H](c3ccccc3)OC(=O)[C@H]1[C@@H]2C(=O)N1CCc2cc(OC)c(OC)cc2C1`: 1.17; for `C=CCC(OC(C)=O)[C@@H]1[C@@H](N(Cc2cc3ccccc3o2)C(=O)Cc2ccc(OC)cc2)c2cc(OCCCO)ccc2N1C(=O)Cc1ccc(OC)cc1` (some centres not stated): 0.29; for `CC(C)C[C@H]1NC(=O)[C@@]23C(=O)N[C@@H](Cc4ccccc4)C2[C@H](C)[C@@]2(C)O[C@H]2C3/C=C/C/C=C\CNC(=O)[C@@H]2CCCN2C1=O` (some centres not stated): -0.056.
Still for that read-out and setting: the result for `COCCOC(=O)N1C(=O)[C@@]2(c3cc(C#CCC(C(=O)OC)C(=O)OC)ccc31)[C@H](c1ccc(OCCO)cc1)N1[C@H](c3ccccc3)[C@H](c3ccccc3)OC(=O)[C@H]1[C@@H]2C(=O)N1CCCCCCC1` reads 2.42; that for `COCC(=C=CC[C@@H](O)c1ccc(OCCO)cc1)C[C@@H](O)COCc1ccccc1`, 0.681; that for `COC(=O)[C@@H]1N=C(c2ccc(OCCCO)cc2)O[C@@H]1c1ccccc1CN=[N+]=[N-]`, -1.73.
Compound `C=C(COC)C(=O)CC[C@@H](OC(C)=O)c1ccc(OCCO)cc1` came in with a composite z-score of 1.82.
Compound `O=C(NCCO)C1=C[C@H](Oc2ccccc2I)[C@@H](O)[C@H](NCc2ccc(F)cc2)C1` gave a composite z-score of 0.693.
In turn, `O=C1O[C@@H](c2ccccc2)[C@@H](c2ccccc2)N2[C@@H](c3ccc(OCCO)cc3)[C@]3(C(=O)Nc4ccc(C#CCCO)cc43)[C@@H](C(=O)Nc3nc4ccccc4s3)[C@H]12` registered a composite z-score of 0.222.
As to `NCCCC[C@@H]1NC(=O)[C@H]2C[C@@H](C(=O)O)[C@@H](c3cccc(OCCO)c3)N2C1=O`, the composite z-score is 1.18.
`COCCOC(=O)N1C(=O)[C@@]2(c3cc(C#CCCO)ccc31)[C@H](C(=O)N1CCc3cc(OC)c(OC)cc3C1)[C@H]1C(=O)O[C@H](c3ccccc3)[C@H](c3ccccc3)N1[C@@H]2c1ccccc1OCCO`: the composite z-score is 0.258.
